In all, about 39,000 compounds went through this assay and about 3,300 (8.5%) were called active. This is one part of a sample in which actives are shown more often than they occur.

The test deals with HepG2. As to the kind of experiment: cytotoxicity call (relative viability < 0.9). The note with it: 10 µM.
For `CC(CN)(Cc1ccccc1Cl)C(=O)O` (stereo unspecified), the cytotoxicity call is “inactive”.
As for `Cc1cc(=O)oc2cc(O)ccc12`, the cytotoxicity call was “inactive”.
Take `C[C@H]1CN([C@@H](C)CO)S(=O)(=O)c2ccc(-c3cncnc3)cc2O[C@H]1CN(C)C(=O)c1cccc(F)c1`: the cytotoxicity call is “inactive”.
As for `C[C@@H]1CCCCO[C@@H](CN(C)Cc2ccc(C(F)(F)F)cc2)[C@H](C)CN([C@H](C)CO)C(=O)c2cc(NS(=O)(=O)c3ccc(F)cc3)ccc2O1`, the cytotoxicity call is “inactive”.
Regarding `COc1ccc(NC(=O)N(C)C[C@H]2Oc3c(NC(=O)CCCCCC(=O)Nc4ccccc4N)cccc3C(=O)N([C@@H](C)CO)C[C@H]2C)cc1`, the cytotoxicity call was “inactive”.
As to `NNC(=O)CCCCC(=O)NO`, the cytotoxicity call was “active”.
Consider `COCCNC(=O)C[C@@H]1CC[C@@H]2[C@H](COC[C@@H](O)CN2S(=O)(=O)c2ccccc2C)O1`, for which the cytotoxicity call is “inactive”.
Take `COC[C@@H](O)CNc1ncnc2c1CCNCC2`: the cytotoxicity call was “inactive”.
On to `C[C@H](CO)N1C[C@H](C)[C@H](CN(C)Cc2ccc(Cl)c(Cl)c2)Oc2ccc(NC(=O)CCC(F)(F)F)cc2CC1=O`, for which the cytotoxicity call is “inactive”.
`Cc1ccc(S(=O)(=O)Nc2ccc3c(c2)C(=O)N([C@H](C)CO)C[C@H](C)[C@@H](CN(C)CC2CCCCC2)OCCCC[C@@H](C)O3)cc1`: the cytotoxicity call was “inactive”.
On to `C[C@H](CO)N1C[C@H](C)[C@@H](CN(C)C(=O)Nc2ccc3c(c2)OCO3)Oc2cc(C#Cc3cccnc3)ccc2S1(=O)=O`, for which the cytotoxicity call is “inactive”.
The result for `O=c1cc(-c2ccccc2)ss1` reads “inactive”; that for `Cc1noc(C)c1NC(=O)N(C)C[C@H]1Oc2ccc(NC(=O)c3ccncc3)cc2C(=O)N([C@H](C)CO)C[C@@H]1C`, “active”; that for `C[C@H]1CN([C@@H](C)CO)C(=O)c2cccc(NC(=O)NC3CCCCC3)c2O[C@H]1CN(C)C(=O)Nc1cccc2ccccc12`, “inactive”.
In the case of `COc1ccc(NC(=O)Nc2ccc3c(c2)C(=O)N([C@@H](C)CO)C[C@H](C)[C@H](CN(C)Cc2ccncc2)OCCCC[C@H](C)O3)cc1`, the cytotoxicity call is “inactive”.
Take `Cn1c(=O)c2c(nc(N3CCCCC3)n2CCN)n(C)c1=O`: the cytotoxicity call is “inactive”.
Next, `C[C@H]1CN([C@@H](C)CO)C(=O)Cc2cc(NS(=O)(=O)c3ccc(Cl)cc3)ccc2O[C@H]1CN(C)Cc1ccc(Oc2ccccc2)cc1`: “active”; `CC1(C)NC(=O)N(c2ccc([N+](=O)[O-])c(C(F)(F)F)c2)C1=O`: “inactive”; `COc1ccc(NC(=O)Nc2ccc3c(c2)C(=O)N([C@@H](C)CO)C[C@@H](C)[C@H](CN(C)Cc2ccc(-c4ccccc4)cc2)O3)cc1`: “active”.
The result for `Cc1cccc(S(=O)(=O)N2C[C@H](O)COC[C@H]3O[C@@H](CC(=O)NCc4ccncn4)CC[C@@H]32)c1` reads “inactive”.
Consider `CN(C)CC(=O)N1CC(=O)N2[C@H](CO)[C@H](c3ccc(C#Cc4cccnc4)cc3)[C@@H]2C1`, for which the cytotoxicity call is “inactive”.
For `C[C@@H]1CN([C@H](C)CO)C(=O)c2cc(NC(=O)Nc3ccc(C(F)(F)F)cc3)ccc2O[C@H]1CN(C)S(=O)(=O)c1ccc(Cl)cc1`, the cytotoxicity call was “active”.
For the compound `C[C@H](CO)N1C[C@H](C)[C@H](CN(C)C(=O)Nc2ccc(C(F)(F)F)cc2)Oc2c(NC(=O)NC3CCCCC3)cccc2C1=O`, the cytotoxicity call is “active”.
Turning to `C=CC(=O)Nc1cccc([C@@H](CCc2ccc(OC)c(OC)c2)OC(=O)[C@@H]2CCCCN2C(=O)C(=O)C(C)(C)CC)c1`, the cytotoxicity call is “inactive”.
Regarding `C[C@H]1CN([C@@H](C)CO)S(=O)(=O)c2ccc(C#Cc3cccnc3)cc2O[C@@H]1CN(C)C(=O)CN(C)C`, the cytotoxicity call was “inactive”.
Next, `Cc1noc(C)c1S(=O)(=O)N(C)C[C@@H]1Oc2ccc(NC(=O)Cc3cn(C)c4ccccc34)cc2CC(=O)N([C@@H](C)CO)C[C@@H]1C`: “inactive”.
Next, `COc1ccc(S(=O)(=O)N(C)C[C@@H]2Oc3cc(-c4ccccc4OC)ccc3S(=O)(=O)N([C@H](C)CO)C[C@H]2C)cc1`: “inactive”; `C[C@@H]1CN([C@H](C)CO)C(=O)c2cccc(NS(C)(=O)=O)c2O[C@H]1CN(C)C(=O)Nc1ccc(F)cc1`: “inactive”; `CN(C)CC(=O)N[C@@H]1CC[C@@H](CCNS(=O)(=O)c2ccccc2)O[C@@H]1CO`: “active”.
As to `C[C@H]1CN([C@@H](C)CO)C(=O)c2c(c3ccccc3n2C)-c2ccccc2CO[C@@H]1CN(C)Cc1ccccc1C(F)(F)F`, the cytotoxicity call is “inactive”.
Next, `COc1ccc(CN(C)C[C@@H]2OCCCC[C@@H](C)Oc3ccc(NC(=O)Nc4cccc5ccccc45)cc3C(=O)N([C@@H](C)CO)C[C@@H]2C)cc1`: “inactive”; `C[C@@H]1CCCCO[C@@H](CN(C)C(=O)Nc2ccc(F)cc2)[C@H](C)CN([C@H](C)CO)C(=O)c2cc(NC(=O)c3ccncc3)ccc2O1`: “inactive”; `COc1ccc(NC(=O)Nc2ccc3c(c2)C(=O)N([C@H](C)CO)C[C@@H](C)[C@H](CN(C)CC2CCCCC2)O3)cc1`: “inactive”.
`COc1ccc(S(=O)(=O)N[C@H]2CC[C@H](CC(=O)N3CCC(Cc4ccccc4)CC3)O[C@@H]2CO)cc1`: the cytotoxicity call was “inactive”.
In the case of `COCC#Cc1ccc2c(c1)O[C@H](CN(C)S(=O)(=O)c1ccc(C)cc1)[C@@H](C)CN([C@H](C)CO)S2(=O)=O`, the cytotoxicity call is “inactive”.
Next, `Cc1noc(C)c1S(=O)(=O)Nc1ccc2c(c1)C(=O)N([C@H](C)CO)C[C@H](C)[C@@H](CN(C)Cc1ccc(Cl)c(Cl)c1)OCCCC[C@H](C)O2`: “inactive”; `COc1ccc(S(=O)(=O)N(C)C[C@@H]2OCCCC[C@H](C)Oc3ccc(NC(=O)c4ccccc4)cc3C(=O)N([C@H](C)CO)C[C@@H]2C)cc1`: “inactive”.
Next, `C[C@H](CO)N1C[C@H](C)[C@@H](CN(C)S(=O)(=O)c2ccc(Cl)cc2)OCCCC[C@H](C)Oc2ccc(NS(=O)(=O)c3cccs3)cc2C1=O`: “inactive”; `C[C@@H]1CN([C@@H](C)CO)C(=O)c2cccc(NS(=O)(=O)c3cccs3)c2O[C@@H]1CN(C)CC1CC1`: “inactive”; `COc1ccccc1S(=O)(=O)N[C@H]1C=C[C@H](CC(=O)N2CCN(C)CC2)O[C@H]1CO`: “inactive”.
On to `COc1ccc(-c2cc(=O)c3c(OC)cc(OC)cc3o2)cc1`, for which the cytotoxicity call is “inactive”.

For the origin of these results see the antibiotic and cytotoxicity screens of Wong et al. (2023).
